Screens deposited in PubChem by National Center for Advancing Translational Sciences (NCATS).
A selection: hits, their analogues and other compounds. The true share with any hit is near 18%.
IL1B secr inh: qHTS for Inhibitors of Inflammasome Signaling: IL-1-beta AlphaLISA Primary Screen; THP-1 LPS/ATP IL-1B secretion, AlphaLISA, 16 h; hits give low values; actives 4.7% (n = 360,000); activity change, % at 57.5 µM; in the data active = activity change below about -50%; inconclusive = mostly about -30% to -49%; note: % is set by controls: 0 for no effect and ±100 for the full control effect
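THP-1 cells pretreated 1 hr with compounds (up to 57.5 uM final), then stimulated with LPS (250 ng/mL final) plus ATP (1.25 mM final); secreted IL-1B measured by AlphaLISA after 16 hr, decreased signal indicating inhibition.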
HepG2 viability: qHTS for Inhibitors of TGF-b: Cytotox Counterscreen. actives 0.76% (n = 410,000). Potency, µM (top dose mostly 46.1 µM), inactives show top-dose activity change, negative = cytotoxicity, most hits filed as cytotoxic. HepG2 CAGA-GFP viability, ATP luminescence, 18 h; note: potency is the fitted concentration of half-maximal effect
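CellTiter-Glo luminescence gave cytotoxicity after 18 hours at 37 degrees C. The cells were HepG2 CAGA-GFP in 1% FBS DMEM, stimulated with 500 pg/mL TGF-beta after compound addition. %Activity was normalised to no-cell wells (complete cell-killing) and DMSO (no toxicity), and curves were fitted and classified.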
TGFb inhibitor: qHTS for Inhibitors of TGF-b; Potency, µM (titrated, usually from 46.1 µM), inactives show top-dose activity, negative = inhibition, most hits filed as inhibitors; AID 588855, 2011; actives 1.2% (n = 410,000); HepG2 CAGA-GFP TGF-b/SMAD3 reporter, GFP fluorescence, 18 h; TGF-beta stimulated, 500 pg/mL final; note: potency is the fitted concentration of half-maximal effect; % is set by controls: 0 for no effect and ±100 for the full control effect; nearly all actives have a fitted effect of over 65% in size
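Cell-based qHTS in HEPG2 carrying a CAGA-GFP Smad reporter; compounds added before 500 pg/mL final TGF-beta, 18 h incubation at 37 degrees C, GFP fluorescence quantified per cell by imaging cytometry.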
DT40 TDP1 no CPT: qHTS for Inhibitors of human tyrosyl-DNA phosphodiesterase 1 (TDP1): qHTS in cells in absence of CPT; DT40 Tdp1-/- hTDP1 cells, no CPT, ATP luminescence, 48 h; Potency, µM (highest dose often 46.2 µM), for the others: at the highest dose activity change, negative = growth inhibition, actives largely listed as inhibitors; actives 15% (n = 420,000); note: potency is the fitted concentration of half-maximal effect; % is set by controls: 0 for no effect and ±100 for the full control effect; nearly all actives have a fitted effect of over 55% in size
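Chicken DT40 Tdp1-/- cells complemented with human TDP1, screened without camptothecin (DMSO vehicle only), 400 cells/well. Compounds pin-transferred, cells incubated at 37 °C for at least 48 hr. Growth read as ATP-dependent luminescence (CellTiter-Glo, 30 min at RT).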
TDP1 inh: qHTS Assay for Inhibitors of Tyrosyl-DNA Phosphodiesterase (TDP1); Tyrosyl-DNA phosphodiesterase 1 (Homo sapiens), Q9NUW8; AID 485290, 2010; Potency, µM (series often up to 130 µM), for inactives: at the top dose activity change, negative = inhibition, usual class: inhibitors; actives 0.28% (n = 350,000); recombinant TDP1, AlphaScreen DNA substrate cleavage; note: potency is the fitted concentration of half-maximal effect; % is set by controls: 0 for no effect and ±100 for the full control effect; nearly all actives have a fitted effect of over 40% in size
Target sequence (Q9NUW8 whole entry, looked up): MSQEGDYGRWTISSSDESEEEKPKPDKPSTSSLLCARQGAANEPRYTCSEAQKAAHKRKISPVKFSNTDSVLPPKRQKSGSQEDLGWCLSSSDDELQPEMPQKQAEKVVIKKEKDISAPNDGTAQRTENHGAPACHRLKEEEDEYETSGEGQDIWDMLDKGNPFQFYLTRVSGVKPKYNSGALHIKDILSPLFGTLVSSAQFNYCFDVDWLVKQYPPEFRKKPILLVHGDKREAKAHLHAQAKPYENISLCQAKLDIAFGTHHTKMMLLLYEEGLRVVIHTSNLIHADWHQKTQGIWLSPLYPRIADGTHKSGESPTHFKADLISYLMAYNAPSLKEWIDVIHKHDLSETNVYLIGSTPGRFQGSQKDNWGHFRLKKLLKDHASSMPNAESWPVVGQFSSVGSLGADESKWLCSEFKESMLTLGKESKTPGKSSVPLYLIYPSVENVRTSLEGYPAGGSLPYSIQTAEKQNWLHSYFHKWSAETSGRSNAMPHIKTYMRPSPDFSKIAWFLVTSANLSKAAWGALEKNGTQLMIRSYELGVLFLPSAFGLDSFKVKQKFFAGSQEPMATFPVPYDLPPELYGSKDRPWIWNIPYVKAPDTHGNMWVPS
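Signal: AlphaScreen proximity between streptavidin donor and anti-FITC acceptor beads on intact substrate. Reaction: Tdp1 1 nM, substrate 15 nM final, 5 min RT after 15 min compound preincubation.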
DT40 TDP1 CPT: qHTS for Inhibitors of human tyrosyl-DNA phosphodiesterase 1 (TDP1): qHTS in cells in presence of CPT. chicken DT40 Tdp1-/-;hTDP1 cells + 20 nM CPT, ATP luminescence, 48 h. Potency, µM (doses to about 46.2 µM), for the others: at the highest dose activity change, negative = growth inhibition, hits mostly inhibitors. actives 12% (n = 420,000). AID 686979, 2013; note: potency is the fitted concentration of half-maximal effect; % is set by controls: 0 for no effect and ±100 for the full control effect; nearly all actives have a fitted effect of over 55% in size
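Cell growth measured by CellTiter-Glo luminescence after a minimum 48 h, 37 C compound exposure with 20 nM CPT in Tdp1-knockout DT40 cells stably expressing hTDP1, seeded 400/well; qHTS titration format.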
* hit, by the source's call; ? = inconclusive; · = no result given; [ ] = remark or other dose. Unless noted, calls come from the whole dose curve; as a rule, active = well fitted curve in the direction sought with a large enough effect; inconclusive = small, poorly fitted or top-dose-only effect, or another doubt; inactive = no such curve, though single readings can be large; an effect the other way counts as inactive or inconclusive.

SMILES	IL1B secr inh	HepG2 viability	TGFb inhibitor	DT40 TDP1 no CPT	TDP1 inh	DT40 TDP1 CPT
C[C@H]1C[C@H]2[C@@H]3CCC4=CC(=O)C=C[C@]4(C)[C@@]3(F)[C@@H](O)C[C@]2(C)[C@@]1(O)C(=O)CO	-59*	-3%	5%	-11%	2%	-11%
COC(=O)c1c(N)n(-c2cc(Cl)cc(Cl)c2)c2nc3ccccc3nc12	·	-8%	32%	9.2µM*	·	16µM*
Cc1ccc(N(CN2CCCC2=O)C(=O)c2ccccc2)cc1	30	-26%	2%	13µM*	5%	13µM*
CCC(Sc1nc2nccnc2c(=O)n1Cc1ccccc1Cl)C(=O)NC1CCCCC1 (stereo not drawn)	·	-20%	?	?	-8%	?
CC(=O)c1cccc(Nc2nc(-c3cccnc3)cs2)c1	-88*	-7%	-2%	?	·	?
Cc1ccc(-n2cccn2)c(CN2CCC(CO)(CCc3ccccc3)CC2)c1	-12	-4%	?	?	2%	-22%
O=C(Nc1ccc(F)c(Cl)c1)C1Cc2c(-c3ccco3)ccnc2O1 (stereo not drawn)	0	-7%	13µM*	15µM*	·	23µM*
Cc1cccc(NC(=O)C2CCC(CNS(=O)(=O)c3ccc(Br)s3)CC2)c1 (stereo not drawn)	·	-55%	-14%	16µM*	2%	26µM*
CCOc1ccccc1NC(=O)Nc1nnc(N2CCCC(C)C2)s1 (stereo not drawn)	·	-18%	-21%	?	9%	?
Cc1cccc(C(=O)NC(=S)Nc2ccc(N3CCOCC3)cc2)c1	-7	-20%	-4%	?	9%	?
COc1cccc(NC(=O)NC2(C(=O)N3CCN(C)CC3)CCCCC2)c1	13	2%	13%	3%	10%	-12%
O=c1c([N+](=O)[O-])c(NC2CCCCC2)c2ccccc2n1-c1ccccc1	-1	-32%	-22%	?	0%	16µM*
Cc1cccc(N2CCN(C(=O)c3cc4c(=O)n(C)c5ccccc5c4s3)CC2)c1C	·	-14%	-16%	5.8µM*	2%	?
Cc1cnc2c(C)ccc(C)c2c1/C=C/c1ccc(N(C)C)cc1	·	-4%	-5%	16µM*	·	?
O=c1c(-c2ccc(O)cc2)coc2cc(O)cc(O)c12	-3	-6%	28%	12µM*	6%	13µM*
CN(C)CCNC(=O)c1onc(CSc2ccc(F)cc2)c1C(=O)NCCN(C)C	-6	-10%	5%	-18%	-1%	-8%
COc1ccc(NC(=O)N2CCCC3(CCN(C(=O)c4csnn4)CC3)C2)cc1	·	·	·	-1%	·	1%
CC1CCN(Cc2c(O)ccc3c(=O)c(Oc4ccccc4Cl)c(C(F)(F)F)oc23)CC1	·	-8%	-20%	21µM*	-5%	?
Cc1cc(O)c(C(C)C)cc1C1(c2cc(C(C)C)c(O)cc2C)OC(=O)c2ccccc21	-99*	14µM*	13µM*	9.2µM*	5%	15µM*
CC(=O)c1cccc(OCCCOc2cccc3cccnc23)c1	-23	-15%	-15%	16µM*	5%	?
O=C(CCCCCN1C(=O)c2cccc3cccc(c23)C1=O)NO	·	·	·	·	7%	·
COc1ccc(C(=O)C(C)OC(=O)CNC(=O)c2ccco2)cc1 (stereo not drawn)	6	-4%	-8%	5%	0%	1%
O=C(CCl)Nc1cc(-c2ccccc2)nn1-c1ccccc1	-105*	-111%	?	3.3µM*	8%	5.2µM*
CN1CCc2c(OCC(=O)N3CCC(Cc4ccccc4)CC3)cccc2C1=O	?	-52%	-9%	18µM*	6%	21µM*
COc1cc(NC(=O)c2sc(C)nc2C)c(OC)cc1NC(=O)c1ccccc1	-16	-8%	0%	16µM*	·	?
SMILES	IL1B secr inh	HepG2 viability	TGFb inhibitor	DT40 TDP1 no CPT	TDP1 inh	DT40 TDP1 CPT
CC1(C(=O)Nc2ccccc2)Cc2c(-c3cccc(C(F)(F)F)c3)ccnc2O1 (stereo not drawn)	?	-22%	?	?	·	?
CCN(CC)C(=O)[C@H]1CC(CC(=O)NCc2ccc(OC)c(OC)c2)C(=O)N2CCc3c([nH]c4ccc(OC)cc34)[C@]12C (stereo partly drawn)	-11	-8%	?	-11%	0%[56.1 µM]	-2%
Cc1ccc(NC(=O)CSc2nc3ccccc3nc2N2CCOCC2)cc1	0	-20%	-7%	16µM*	3%	?
CS(=O)(=O)c1ccc(C(=O)N2CCN(S(=O)(=O)c3ccc(C4CCCCC4)cc3)CC2)cc1	18	-3%	-2%	-24%	·	?
CCOc1ccc(N(CC(=O)NC2CCCC2)C(=O)CCC(=O)Nc2nccs2)cc1	-52*	-9%	-1%	-24%	·	-11%
CC(=O)N1CCCc2cc(S(=O)(=O)N3CCC(C(=O)NCc4ccc(N(C)C)cc4)CC3)ccc21	·	-26%	?	?	10%	?
FC(F)(F)c1cccc(NC(=S)Nc2ccc(Cl)c(Cl)c2)c1	-87*	-27%	?	13µM*	6%	?
O=CN1CCN(c2c([N+](=O)[O-])c(=O)oc3ccccc23)CC1	12	4%	0%	?	·	-18%
O=P(O)(O)C(O)(Cc1cnc2ccccn12)P(=O)(O)O	·	·	·	2%	·	?
COc1cccc(-c2cc(C(=O)Nn3cnnc3)c3ccccc3n2)c1	18	-46%	0%	-19%	2%	-14%
O=C(Cn1cnc2ccccc2c1=O)N1CCN(Cc2ccc3c(c2)OCO3)CC1	-7	1%	11%	-26%	1%	-11%
